Rows were chosen to be rich in hits. Some 0.4% of all compounds tested hit in one or more screens of this group.
Ba CapD inh: CapD enzyme inhibition; 140,000 compounds, 0.23% hits; z-score (no concentration beside the values); purified CapD enzyme, fluorescence intensity read-out; active compounds read low; in the data active = z-score mostly below about -2.9, no sharp cut-off; inactive = mostly above about -1.9
AID504770: E. coli YBA685 growth inhibition, screen for V. cholerae RctB inhibitors. z-score (concentration not given with the values). E. coli YBA685 rctB-dependent plasmid, OD600 growth, 3 h; active compounds read low. AID 504770. 130,000 compounds, 0.27% hits; in the data active = z-score below about -2, passing the limit was not always enough
Starred values were filed as active, the others as inactive; . = not tested or not shown; ! = a repeat was not active.

SMILES	Ba CapD inh	AID504770
O=C(c1ccc(N2CCCC2=O)cc1)N(Cc1ccco1)Cc1cccs1	.	-0.55
CCn1c(COC(=O)Cn2c(=O)oc3ccccc32)nc2cc(S(=O)(=O)N(C)C)ccc21	.	0.55
CC(=O)c1cnc2cc(C)nn2c1C	0.06	.
Cc1ccc(-c2cc(C#N)c(=O)n(Cc3ccc(Cl)c(Cl)c3)c2)cc1	4.5	.
O=C(O)c1cc2cccc([N+](=O)[O-])c2[nH]1	-4.6*	.
CC1CC(OCC(O)C[N+]2(C)CCOCC2)CC(C)(C)C1 (configuration not stated)	0.46	0.15
COC(CNC(=O)c1ccc(/C=C2\Sc3ccccc3N(Cc3ccc(F)cc3)C2=O)cc1)OC	-8.5*	-0.1
O=C1NC(=O)/C(=C\c2ccccc2Oc2ccc(Cl)cc2Cl)S1	0.15	.
COc1cc(C(=O)Nc2c3c(nn2-c2ccc(F)cc2)CS(=O)(=O)C3)cc(OC)c1OC	-0.98	-3.1*
COC(=O)c1c(N2C(=O)CCC2=O)sc2c1CCCC2	-0.46	-3.2*
CC(=O)n1c(N)nc2ccccc21	-0.48	-0.25
N#C/C(=N\Nc1cc(C(F)(F)F)cc(C(F)(F)F)c1)C(=O)c1ccco1	-2.6	.
CN1/C(=C\C=Nc2cccc(C(=O)O)c2)C(C)(C)c2ccccc21	-0.36	0.95
CC(C)(C)c1cc(SCCC#N)cc(C(C)(C)C)c1O	0.17	-2.2*
COc1ccc(C2=NN3C(C2)c2ccccc2OC32C(=O)Nc3ccccc32)cc1 (configuration not stated)	-0.14	-0.45
CC1CC(OCC(O)CN)CC(C)(C)C1 (configuration not stated)	.	-2.2*
O=C(O)/C=C/C(=O)Nc1ccc(N2CCOCC2)cc1	-0.62	2.5
Nc1cc(-c2ccccc2)c2ccccc2n1	42	-2.2*
CC(=NCCc1ccccc1)C1=C(O)CSC1=O	.	0
C=C1C(C(=O)NCc2ccco2)C1C(=O)NCc1ccco1 (configuration not stated)	-10*	-0.1
CCSC(=S)NC1CCS(=O)(=O)C1 (configuration not stated)	0.99	-0.8
CCn1cnc2c1c(=O)n(CC(=O)Nc1cccc(OC)c1)c(=O)n2Cc1ccccc1	.	0.95
CC(C)Cn1cc(NC(=O)NCc2ccccn2)c2ccccc2c1=O	26	-0.1
O=C(NN1S(=O)(=O)c2ccccc2S1(=O)=O)c1cccc(F)c1	-4.1*	.
COC(CNC(=O)c1ccc2c(=O)n(Cc3ccco3)c(=S)[nH]c2c1)OC	-0.57	0.25
SMILES	Ba CapD inh	AID504770
Cc1cc2nc3s/c(=C/c4ccc(N5CCC(C)CC5)c([N+](=O)[O-])c4)c(=O)n3c2cc1C	0.62	.
O=C(Cc1ccc(-n2c(=S)[nH]c3ccccc3c2=O)cc1)NC1CCCCC1	-0.55	-0.9
COc1cc(/C=C2\C(=O)NC(=S)N(c3ccccc3C)C2=O)cc([N+](=O)[O-])c1O	-6*	.
O=C(NCc1cccs1)c1cc(Br)cs1	-0.1	-1.1
O=C(NCCc1ccncc1)c1cc(-c2ccccc2)nc2ccccc12	10	.
Cc1cc2c(N=NC(=O)C3CC34CCC4)c(O)[nH]c2cc1Br (configuration not stated)	.	-0.35
CCc1cccc(NC(=O)C2COc3ccccc3O2)c1 (configuration not stated)	.	-0.3
O=S1(=O)CCC(NC(=S)SCc2ccccc2)C1 (configuration not stated)	0.06	-3.8*
CCC(C)N1Cc2ccccc2N(CC)C1c1ccccc1F (configuration not stated)	-4.3*	2.4
Cc1cccc(C(=O)Nc2ccc(NC(=O)c3cccs3)cc2)c1	-0.31	0.25
FC(F)(F)c1cccc(CN2CCSCC2)c1	0.41	-0.3
N#Cc1c(N)[n+]([O-])c2ccccc2[n+]1[O-]	-1.2	-4.4*
COc1cccc(OCC(=O)Nc2ccc(OC(C)=O)cc2C(=O)O)c1	-10*	-1.1
CC1=NN(c2cccc(S(N)(=O)=O)c2)C(=O)C1	-0.93	.
COc1cccc(NC(=O)c2ccc(Cl)cc2)c1	-0.26	0.5
Nc1nc2ccccc2n1Cc1ccc(Cl)c(Cl)c1	-0.15	-4.2*
CN1CCN(S(=O)(=O)c2ccc3c(c2)oc(=O)c2cc(S(=O)(=O)N4CCN(C)CC4)ccc23)CC1	-0.28	-0.15
Cc1ccc(CN2CNc3c(-c4ccccc4F)c(C)nn3C2)cc1	0.16	0
CCCNC(=O)Nc1ccc(Br)cc1F	0.06	-0.65
CCn1cc(C(=O)O)c(=O)c2cc(F)c(N3CCNC(C)C3)c(F)c21 (configuration not stated)	0.47	-3.6*
Cc1noc(/C=C/N2CCOCC2)c1S(=O)(=O)N(C)CC(=O)NC1CCCCC1	-5.5*	0.7
O=C(CCc1c[nH]c2ccccc12)Oc1ccc2c(c1)OCO2	.	-0.35
Cc1ccc(C(=O)N/C(N)=N/c2nc3ccccc3s2)cc1	-0.98	0.5
Cn1c2nc(-[n+]3ccc(C(=O)[O-])cc3)nc-2c(O)n(C)c1=O	-0.56	-0.85
COc1ccc2oc(/C=C/N(C)C)c(C(=O)c3ccc(Br)cc3)c2c1	-3.3*	0.4
SMILES	Ba CapD inh	AID504770
Cc1cc(C(=O)N2CCN(Cc3ccc4c(c3)OCO4)CC2)nn1C	-0.32	0.2
CCC(C)NC(=O)CSc1cc(C)nc2c(-c3ccccc3OC)c(C)nn12 (configuration not stated)	-1.1	-0.4
CC1(C)CC(=O)C2=C(C1)c1c(ccc3ccccc13)NC2c1ccc(-c2ccc(Cl)cc2)o1 (configuration not stated)	2.3	.
COc1ccc(N2CCN(CCN3CCCCC3)CC2)cc1	.	-0.1
c1ccc(-c2nc3ccccc3s2)cc1	1	-0.1
CN(C)/C=C/C=C1\CCc2ccccc2C1=O	-0.79	-0.9
C=CCSc1nc(N)c2c(C)c(C(=O)O)sc2n1	.	-0.55
O=C(O)c1ccc(Br)c(C(=O)O)c1	-0.28	-0.5
N#CSc1ccc(N)cc1	-1.9	-1.5
Cc1ccc(C)n1-c1cc(Cl)ccc1C(=O)O	-5.5*	1.1
CN(C)/C=C1\CCCc2ccccc2C1=O	-4.1*	0.2
CCOc1cc(/C=C2\SC(=S)N(C(C(=O)O)C(C)C)C2=O)ccc1O (configuration not stated)	-4.8*	-0.15
O=C1CN(c2cc(Cl)cc(Cl)c2)C(=O)CN1/N=C/c1cccnc1	-0.81	3.5
S=C=NCCn1ccc2ccccc21	.	-3.8*
Cn1cc(/C=N/NC(=O)C(O)c2ccccc2)c2ccccc21 (configuration not stated)	-1.3	1.4
N#CC(C#N)=NNc1ccccc1C(N)=O	-6*	-3.6*
O=C(O)CCN1C(=O)C(=O)/C(=C(/O)c2ccccc2)C1c1ccccc1 (configuration not stated)	0.6	-0.15
N#Cc1ccc(CSc2nnc(-c3cccs3)n2CC2CCCO2)cc1 (configuration not stated)	.	-2.5*
CN(C)c1ccc(NC(=O)CSc2nc(N)c(C(=O)Nc3nccs3)s2)cc1	0.005	.
N#Cc1c(=O)n(O)c2ccccc2[n+]1[O-]	-1.1	-4.3*
CC(C)NC(=O)c1ccc2c(=O)n(Cc3ccco3)c(=S)[nH]c2c1	-5.1*	-0.8
COC(CNC(=O)c1ccc(/C=C2/Sc3ccccc3N(Cc3cccc(C)c3)C2=O)cc1)OC	0.07	0
CC1=C(c2ccccc2)[N+](=O)C(C)(C)N1[O-]	-1.6	-0.6
O=c1c(Br)cccc(Br)c1O	-2.3	-3.5*
CCOc1cc(CNc2ncn[nH]2)ccc1OCC(=O)NC(C)(C)C	-0.42	-2.5*
O=C(O)CN1C(=O)/C(=C\c2cc([N+](=O)[O-])ccc2Cl)SC1=S	-1.5	.
CNc1sc2c(O)cc(=O)[nH]c2c1C#N	-1.5	-0.4
O=C1CCCC(O)=C1N=Nc1cccc(C(=O)O)c1	.	1.1
